Screens from PubChem.
In the library only some 0.65% were active in any assay of this set; here they are far more common.
NS1 function inh: influenza NS1 inhibition; Potency, µM (series often up to 46.1 µM), without a hit: top-dose activity, positive = more growth; actives 0.4% (n = 270,000); AID 2326; further: actives are rising curves; nearly all actives have a fitted effect of over 50% in size
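In this qHTS, NS1 from influenza A is expressed in budding yeast, where it slows growth. Cells are switched from glucose to 2% galactose medium (pH 6.0, -URA), treated with compound, and growth recovery is read at OD600.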
SARS PLpro yeast: inhibitors of SARS-CoV papain-like protease in yeast. S. cerevisiae expressing SARS-CoV PLpro, growth rescue. AID 485353. Potency, µM (titrated, usually from 32.9 µM), without a hit: at the top dose activity, positive = growth rescue, usual class: activators. actives 0.19% (n = 330,000); further: 0% is about no effect; nearly all actives have a fitted effect of over 55% in size
AMA1 RON2 block: inhibitors of Plasmodium falciparum AMA1-RON2 interaction | Potency, µM (top dose mostly 58.2 µM), for the others: at the top dose activity change, negative = inhibition, most hits filed as inhibitors | actives 0.2% (n = 360,000) | AlphaScreen AMA1-biotinylated RON2 peptide binding; active means well fitted inhibition curve with a large enough effect; inconclusive means small, poorly fitted or top-dose-only effect; inactive means no such curve, though single readings can be large or run the other way;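 further: 0% = vehicle wells and -100% = peptide control; nearly all actives have a fitted effect of over 45% in size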
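AMA1 (3D7) with his tag at 25 nM final met compounds first, then biotinylated RON2 peptide at 25 nM; detection used donor plus acceptor beads, 10 µg/mL apiece, read by AlphaScreen after 30 min at room temperature.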
Starred values were filed as active, the others as inactive; ? = inconclusive; nt = no result shown; [ ] = another dose, or the depositor's remark. Unless noted, the call rests on the fitted dose curve. Potency means the concentration at half of the fitted maximal effect.

SMILES	NS1 function inh	SARS PLpro yeast	AMA1 RON2 block
Cc1cc(C)c(C)c(OCCN2CC(C)OC(C)C2)c1 (configuration not stated)	-3%	1%	28µM*
CCCc1cc(COC)c(C#N)c(=O)[nH]1	0%	nt	nt
Cc1ccc(NC2=C(N3CCOCC3)C(=O)c3ccccc3C2=O)cc1	10%	-20%	24µM*
Cc1cccc(NC(=O)CSCC(=O)N2CCN(Cc3ccc4c(c3)OCO4)CC2)c1	nt	4%	104%
Oc1ccc(CNCc2ccc3c(c2)OCO3)c2cccnc12	nt	4%	nt
CCN(CC(=O)N1CCC(C(N)=O)CC1)S(=O)(=O)c1ccc(Cl)cc1	0%	-1%	-3%
O=c1oc2c(O)c(O)cc3c(=O)oc4c(O)c(O)cc1c4c23	-2%	1.4µM*	0.79µM*
Cc1nnc2n(C)c(=O)c3c4c(sc3n12)COC(C)(C)C4	nt	nt	-14%
CN(CCC1CCOCC1)C(=O)CC1C(=O)NCCN1Cc1c(F)cccc1Cl (configuration not stated)	-7%	5%	-12%
CCOc1ccc(N=c2cc(-c3ccc(OC)cc3)oc3ccccc23)cc1	2%	-59%	14µM*
CN(C)c1ccc(Cc2ccc(N(C)C)cc2)cc1	nt	nt	14µM*
COc1ccc(CC(=O)Nc2sccc2C#N)cc1S(=O)(=O)N1CCOCC1	nt	2%	2%
CCCCC1=CC2=C(c3ccco3)C(=O)C(C)(OC(=O)c3ccc(OC)cc3)C(=O)C2=CN1CCOC (configuration not stated)	4%	2%	-15%
O=C(c1cccc(Cl)c1)N1CCC(=O)N(C(COCc2cccc(Cl)c2)Cc2ccccc2)CC1 (configuration not stated)	17%	6%	-5%
Cc1cc2c(s1)c(C#N)c(C(=O)NCc1ccccc1F)n2C	nt	0%	nt
NNC(=O)CNC(c1ccccc1)c1cc(Br)ccc1NC(=O)c1ccccc1Br (configuration not stated)	?	-3%	59%
CC(=O)Nc1cccc(NC(=O)CSc2ncc(-c3ccc(Cl)cc3)n2Cc2ccco2)c1	-53%	-11%	-5%
Nc1ccccc1NC(=O)NC(=O)c1ccccc1	-18%	-12%	-9%
CN1CCN(c2ccc(CNC(=O)c3cccc4c(-c5ccc(F)c(F)c5)coc34)cc2)CC1	nt	nt	14µM*
CCN(CC)CCOC(=O)c1ccc(N/C=C(/C#N)c2nc(-c3ccc(OC)c(OC)c3)cs2)cc1	-66%	1%	28µM*
COc1ccc(CCNC(=O)CCC(=O)Nc2ccccc2[N+](=O)[O-])cc1OC	?	0%	-6%
N=C1C=CC(=C(c2ccc(N)cc2)c2ccc(N)cc2)C=C1	-4%	nt	14µM*
CCOC(=O)c1c(OCC)[nH]c2c1cc(O)c1ccccc12	-11%	-5%	15µM*
CC1=NN(c2ccccc2)C(=O)/C1=C/C=C/c1ccccc1	-8%	-5%	3.2µM*
NC(=S)N/N=C/c1cccc(/C=N/NC(N)=S)c1	0%	0%	66%
SMILES	NS1 function inh	SARS PLpro yeast	AMA1 RON2 block
O=S(=O)(O)c1ccc(O)c2cc(Nc3ccccc3)ccc12	nt	nt	3.2µM*
CC(C)(C)c1ccc(NC(=O)N2CCN(c3ccc([N+](=O)[O-])cn3)CC2)cc1	-1%	1%	7%
CC1=CC(C)(C)Nc2ccc(C)cc21	2%	6%	-9%
Cc1ccc2c(C)c(C(=O)N(Cc3ccc(N(C)C)cc3)C3CCS(=O)(=O)C3)oc2c1 (configuration not stated)	-35%	-13%	18µM*
C=C(C)Cn1c(=O)c2c(nc3n2CC(C)CN3Cc2ccccc2)n(C)c1=O (configuration not stated)	-12%	8%	0%
CC1(C)C[C@H](O)[C@]2(CO)[C@H](O)C[C@]3(C)C(=CCC4[C@@]5(C)CC[C@H](O)C(C)(C)C5CC[C@]43C)[C@@H]2C1 (some centres not stated)	nt	2%	7%
CCOc1ccc2c(c1)-c1c(ssc1=S)C(C)(C)N2C(=O)CSC1=NCCS1	?	6%	10µM*
Cc1cc(Cc2cc(C)c(N)cc2N)c(N)cc1N	8.9µM*	nt	nt
CNC(=S)N/N=C(\C)c1ccc(Cl)s1	3%	?	25%
Cc1cc(-c2nnc(SCC(=O)Nc3ccc(C)c(C)c3)n2N)n[nH]1	-7%	1%	11%
O=C(CNC(=O)c1cccs1)Nc1cccc(S(=O)(=O)N2CCOCC2)c1	nt	0%	-8%
CN(C)c1cccc2c1C(=O)c1ccccc1C2=O	-11%	-24%	11µM*
O=C1/C(=C/c2ccco2)Oc2c1ccc(O)c2CN1CCCCC1	14%	13%	?
CCC(CC)c1nnc(NC(=O)Cc2ccccc2[N+](=O)[O-])s1	-2%	0%	-10%
CCn1nc(C)c(CN2CCc3c([nH]c4ccccc34)C2c2ccc(F)c(OC)c2)c1C (configuration not stated)	-7%	-2%	40µM*
COc1cc(C2NC(=O)NC(c3ccccc3)=C2C(C)=O)cc([N+](=O)[O-])c1O (configuration not stated)	0%	0%	-14%
C[C@H](CO)N1C[C@H](C)[C@@H](CN(C)C(=O)Nc2ccc(C(F)(F)F)cc2)Oc2ccc(NC(=O)CCC(F)(F)F)cc2C1=O	nt	2%	16%
COc1ccc(-c2nn(-c3ccccc3)cc2/C=N/NC(=O)c2ccc3c(c2)OCO3)cc1	5%	3%	nt
COCCCNC(=O)C[C@@H]1C[C@@]2(C(=O)OC)CCCCC=C2N(CCC2=CCCCC2)C1=O	nt	nt	4%
CCN(C(=O)COC(=O)c1nccnc1N)c1cccc2ccccc12	nt	-2%	19%
COC(=O)c1cnn(-c2ccc(C(=O)Nc3ccc(C(C)=O)cc3)cc2)c1N	nt	-6%	nt
CSC1=NCCN1C(=O)c1ccc(C)cc1	1%	-1%	4%
Cc1ccc(NC(=O)COC(=O)/C=C/c2cccs2)cc1	8%	2%	-8%
O=C(O)C(c1ccccc1)C(c1ccccc1)c1ccccc1 (configuration not stated)	nt	1%	?
COc1ccccc1-n1c(SCC(=O)N2CCOCC2)nc(O)cc1=O	?	3%	-5%
SMILES	NS1 function inh	SARS PLpro yeast	AMA1 RON2 block
COCCNC(=O)c1ccc(CS(=O)(=O)c2ccccc2C)o1	2%	10%	16%
O=C(c1cc(=O)[nH]c2ccccc12)N(Cc1nnc(-c2ccccc2Cl)o1)C1CC1	nt	-4%	-26%
Cc1cccc2cc3ccc4ccccc4c3cc12	7%	nt	nt
O=C(NC(=S)NCCSc1ccccc1)c1cccnc1	-5%	10µM*	29%
COc1ccc2cc1Oc1ccc(cc1)CC1c3c(cc(OC)c4c3Oc3cc5c(cc3O4)CCNC5C2)CCN1C (configuration not stated)	0%	0%	14µM*
COC1=C(OC)C(=O)C(Sc2ccc3ccccc3c2)=CC1=O	nt	nt	13µM*
COc1ccc(NS(=O)(=O)c2ccc3nc(COc4ccc5ccccc5c4)[nH]c3c2)cc1	10%	25%	10%
CSc1ccn(CCC(=O)O)c(=O)n1	-7%	10µM*	39%
S=C1CSc2ccccc2N1	nt	-1%	10%
CCC(CC)NC(=O)C1CCN(c2ccc(S(=O)(=O)N3CCOCC3)cc2[N+](=O)[O-])CC1	nt	-1%	-2%
CNC(=S)NNC(=O)COc1ccccc1C	-10%	-8%	0%
